Compounds with a hit are over-represented: about 4% of the library has one in this group of screens.
DENV2 CPE – protects cells from dengue virus 2 cytopathic effect; DENV2-infected cells, cytopathic effect rescue, plate reader; CPE inhibition, % at 9.99 µM; AID 651640; hit rate 1.7% among 350,000; in the data active = CPE inhibition above about 20%, passing the limit was not always enough; inconclusive = no clear call, values can overlap the other calls; tested in BHK-21 cells
FGF22 binding-1 – FGF22 (human) thermal shift binding. activity (Tm shift, normalised), % at 9.99 µM. AID 651658. hit rate 1.5% among 340,000. Q9HCT0. recombinant FGF22 thermal shift, SYPRO orange fluorescence; percent of sucrose octasulfate shift, DMSO zero;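 active = mean Tm shift, scaled 0 neutral to 100 positive control, at about 1.3% or above, every replicate too, limit read from the data; inconclusive = no clear call, values can overlap the other calls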
ERAP1 HTS inh – ERAP1 (human) enzyme inhibition; inhibition, % at 10.7 µM; hit rate 0.15% among 340,000; recombinant ERAP1, Leu-AMC fluorescence, 60 min; Q9NZ08;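 active = mean replicate inhibition of at least 30%, or all replicates individually reaching that 30% level; inactive = mean below 30% and not every replicate reaching it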
Target sequence (Q9NZ08 whole entry, looked up): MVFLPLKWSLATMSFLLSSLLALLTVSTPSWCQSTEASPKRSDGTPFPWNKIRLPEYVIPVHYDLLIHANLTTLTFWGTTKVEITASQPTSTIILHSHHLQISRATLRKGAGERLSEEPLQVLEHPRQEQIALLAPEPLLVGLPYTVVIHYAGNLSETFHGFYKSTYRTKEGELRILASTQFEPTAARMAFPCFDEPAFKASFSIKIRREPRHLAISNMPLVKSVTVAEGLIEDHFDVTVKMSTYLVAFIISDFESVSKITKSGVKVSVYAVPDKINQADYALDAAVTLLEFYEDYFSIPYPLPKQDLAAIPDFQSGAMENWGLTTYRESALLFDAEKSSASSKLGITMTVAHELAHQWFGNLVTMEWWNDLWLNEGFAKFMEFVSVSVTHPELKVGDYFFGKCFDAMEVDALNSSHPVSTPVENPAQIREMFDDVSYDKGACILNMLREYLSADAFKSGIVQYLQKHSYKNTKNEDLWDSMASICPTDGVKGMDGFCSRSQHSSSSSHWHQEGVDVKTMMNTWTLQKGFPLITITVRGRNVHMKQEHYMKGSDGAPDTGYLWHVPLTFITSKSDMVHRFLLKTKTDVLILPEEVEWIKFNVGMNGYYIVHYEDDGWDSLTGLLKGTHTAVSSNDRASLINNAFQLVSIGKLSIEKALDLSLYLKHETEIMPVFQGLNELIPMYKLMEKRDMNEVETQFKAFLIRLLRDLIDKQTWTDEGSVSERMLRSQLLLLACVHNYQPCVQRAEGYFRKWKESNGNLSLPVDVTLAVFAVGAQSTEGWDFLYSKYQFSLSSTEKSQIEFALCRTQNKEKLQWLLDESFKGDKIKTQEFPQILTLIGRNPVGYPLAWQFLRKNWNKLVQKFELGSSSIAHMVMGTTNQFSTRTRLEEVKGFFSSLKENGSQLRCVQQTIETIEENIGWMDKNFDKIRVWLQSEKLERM
AF4-AF9 inh – blocks AF4 peptide binding to human AF9; AlphaScreen, biotin-AF4 peptide binding to FLAG-AF9; inhibition, % at 10 µM; hit rate 0.47% among 350,000; P42568;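 active = every replicate reaching a set inhibition limit, whatever the replicate mean, cut at about 25% in these data; inconclusive = mean inhibition reaches that limit but some replicates miss it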
RAD52 inh – inhibitors of human RAD52 DNA annealing; hit rate 0.46% among 360,000; P43351; inhibition, % at 18.7 µM; recombinant RAD52 DNA annealing, FRET fluorescence; AID 651710;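 active = every replicate showing at least 50% inhibition; inconclusive = mean inhibition at least 50% but not in every replicate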
FGF22 binding-2 – binds human FGF22 shifting its melting temperature. thermal shift activity, °C (ΔTm) at 38 µM. hit rate 2% among 1,000. shares compounds with FGF22 binding-1. recombinant FGF22 thermal shift, SYPRO orange fluorescence;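 active = fitted rise in melting shift crosses a set limit at or below the top valid dose tested; inconclusive = flat fit at mid-level activity, or a poor quality fit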
SYPRO no-protein – shows thermal shift signal without protein, FGF22 counter-screen | compound-only SYPRO orange thermal shift counter-screen, no protein | shares compounds with FGF22 binding-1 | AC50, µM (highest dose often 38 µM) | AID 743019 | hit rate 2% among 1,000;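 active = rising signal whose fitted curve reaches the 0.54 level within the top valid dose, showing a melting point, actives reach about 13 µM in these data; inactive = the rest, including activity in the opposite direction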; note: value is where the raw curve crosses a fixed level and not half-maximal
Hits are given with their value.

COc1ccc(S(=O)(=O)Nc2ccc3c(c2)C(=O)N([C@@H](C)CO)C[C@H](C)[C@H](CN(C)Cc2ccc4c(c2)OCO4)OCCCC[C@@H](C)O3)cc1 was read as DENV2 CPE inactive, FGF22 binding-1 inactive, ERAP1 HTS inh inactive, AF4-AF9 inh inactive and RAD52 inh inactive.
Screening CS(=O)(=O)N1CCCCN2[C@H](CO)[C@H](c3ccc(C#Cc4ccccn4)cc3)[C@@H]2C1 returned DENV2 CPE 33.2, FGF22 binding-1 1.5, ERAP1 HTS inh inactive, AF4-AF9 inh inactive, RAD52 inh inactive, FGF22 binding-2 inactive and SYPRO no-protein inactive.
Screening C[C@H](CO)N1C[C@H](C)[C@@H](CN(C)Cc2ccccc2)Oc2ccc(NS(=O)(=O)c3ccc(Cl)cc3)cc2CC1=O returned DENV2 CPE inactive, FGF22 binding-1 inactive, ERAP1 HTS inh inactive, AF4-AF9 inh inactive and RAD52 inh inactive.
`O=[N+]([O-])c1ccc(S(=O)(=O)Nc2nnc(C(F)(F)F)s2)cc1` gave DENV2 CPE inactive, FGF22 binding-1 1.5, ERAP1 HTS inh inactive, AF4-AF9 inh inactive, RAD52 inh inactive, FGF22 binding-2 inactive and SYPRO no-protein inactive.
For C/C(=N\NC(=O)c1nnn(-c2nonc2N)c1CSc1ccc(C)cc1)c1cccnc1 the results were DENV2 CPE inactive, FGF22 binding-1 1.7, ERAP1 HTS inh inactive, AF4-AF9 inh inactive, RAD52 inh inactive, FGF22 binding-2 inactive and SYPRO no-protein inactive.
COc1cccc(C#Cc2ccc([C@H]3[C@H]4CN(S(=O)(=O)c5ccccc5C)CC(=O)N4[C@H]3CO)cc2)c1 was read as DENV2 CPE inactive, FGF22 binding-1 1.4, ERAP1 HTS inh inactive, AF4-AF9 inh inactive, RAD52 inh inactive, FGF22 binding-2 inactive and SYPRO no-protein inactive.
For CC(=O)N1[C@@H](CO)[C@@H](c2ccc(-c3cccc(F)c3)cc2)[C@@H]1CNC(=O)C1CC1 the results were DENV2 CPE inactive.
`CCC(=O)N1CC2(CCN(S(C)(=O)=O)CC2)c2c(n(C)c3cc(OC)ccc23)[C@H]1CO` gave DENV2 CPE inactive, FGF22 binding-1 inactive and AF4-AF9 inh inactive.
Screening COCC(=O)Nc1ccc2c(c1)[C@H]1C[C@@H](CC(=O)NCc3ccccn3)O[C@H](CO)[C@H]1O2 returned DENV2 CPE inactive, FGF22 binding-1 1.3, ERAP1 HTS inh inactive, AF4-AF9 inh inactive, RAD52 inh inactive, FGF22 binding-2 inactive and SYPRO no-protein inactive.
CC(C)OC(=O)c1cc(C(=O)c2cc(Br)ccc2O)coc1=N was read as DENV2 CPE inactive, ERAP1 HTS inh inactive, AF4-AF9 inh inactive and RAD52 inh inactive.
C[C@@H]1CN([C@@H](C)CO)C(=O)c2c(c3ccccc3n2C)-c2ccccc2CO[C@@H]1CN(C)Cc1cccc2c1OCCCO2 was read as DENV2 CPE inactive, FGF22 binding-1 inactive, ERAP1 HTS inh inactive, AF4-AF9 inh inactive and RAD52 inh inactive.
`Cc1ccc(N(C(=O)c2csnn2)C(C(=O)NC2CCCC2)c2ccccn2)c(C)c1` (stereo not drawn) gave DENV2 CPE inactive, FGF22 binding-1 1.6, ERAP1 HTS inh inactive, AF4-AF9 inh inactive, RAD52 inh inactive, FGF22 binding-2 inactive and SYPRO no-protein inactive.
NNC(=S)NC1CC2CC1C1C=CCC21 (stereo not drawn) was read as DENV2 CPE inactive, FGF22 binding-1 inactive, ERAP1 HTS inh inactive and RAD52 inh inactive.
Screening CCS(=O)(=O)NCC[C@@H]1CC[C@@H](NC(=O)C2CCC2)[C@@H](CO)O1 returned DENV2 CPE inactive, FGF22 binding-1 inactive, ERAP1 HTS inh inactive, AF4-AF9 inh inactive and RAD52 inh inactive.
COc1ccc2c3c([nH]c2c1)[C@H](CO)N(S(C)(=O)=O)CC31CN(C(=O)c2ccccc2)C1 was read as DENV2 CPE inactive, FGF22 binding-1 inactive and AF4-AF9 inh inactive.
For NNC(=O)CN1C(=O)C2(OCCO2)c2ccccc21 the results were DENV2 CPE inactive, FGF22 binding-1 30, ERAP1 HTS inh inactive, AF4-AF9 inh inactive, RAD52 inh inactive, FGF22 binding-2 inactive and SYPRO no-protein inactive.
CO[C@@H]1CN(C)C(=O)c2ccc(NS(=O)(=O)c3ccc(F)cc3)cc2OC[C@@H](C)N(C)C[C@H]1C was read as DENV2 CPE inactive, FGF22 binding-1 206, ERAP1 HTS inh inactive, AF4-AF9 inh inactive, RAD52 inh inactive, FGF22 binding-2 inactive and SYPRO no-protein inactive.
O=C(O)C[C@@H]1C[C@H]2c3cc(NC(=O)Nc4ccc(C(F)(F)F)cc4)ccc3O[C@H]2[C@@H](CO)O1 was read as DENV2 CPE inactive, FGF22 binding-1 23.3, ERAP1 HTS inh inactive, AF4-AF9 inh inactive, RAD52 inh inactive, FGF22 binding-2 inactive and SYPRO no-protein inactive.
Screening CCN(CC(=O)Nc1c(F)cccc1F)C(=O)CSCc1c(C)noc1C returned DENV2 CPE inactive, FGF22 binding-1 inactive, ERAP1 HTS inh inactive, AF4-AF9 inh inactive and RAD52 inh inactive.
For CCCCN(C(=O)c1ccc2c(c1)OCCO2)c1c(N)n(CCCC)c(=O)[nH]c1=O the results were DENV2 CPE inactive, FGF22 binding-1 21.4, ERAP1 HTS inh inactive, AF4-AF9 inh inactive, RAD52 inh inactive, FGF22 binding-2 inactive and SYPRO no-protein inactive.
Screening S=C(Nc1ccc(Cl)cc1)N1CCN(Cc2ccccc2)CC1 returned DENV2 CPE inactive, FGF22 binding-1 inactive, ERAP1 HTS inh inactive, AF4-AF9 inh inactive and RAD52 inh inactive.
COCC(=O)N1CC2(C1)[C@H](c1ccccc1)[C@H](CO)N2C(=O)c1cccnc1 was read as DENV2 CPE inactive, FGF22 binding-1 inactive, ERAP1 HTS inh inactive and RAD52 inh inactive.
For NS(=O)(=O)c1ccc2c(c1)C(=NO)c1cc(S(N)(=O)=O)ccc1-2 the results were DENV2 CPE inactive, FGF22 binding-1 28, ERAP1 HTS inh inactive, AF4-AF9 inh inactive, RAD52 inh inactive, FGF22 binding-2 inactive and SYPRO no-protein inactive.
For OC[C@@H]1[C@@H](c2ccc(-c3cccnc3)cc2)[C@@H]2CN(Cc3ccccn3)CCCCN12 the results were DENV2 CPE inactive, FGF22 binding-1 1.5, ERAP1 HTS inh inactive, AF4-AF9 inh inactive, RAD52 inh inactive, FGF22 binding-2 inactive and SYPRO no-protein inactive.
`O=C(Cc1cccnc1)N1CC2(C1)[C@H](c1ccccc1)[C@@H](CO)N2C(=O)C1CCOCC1` gave DENV2 CPE inactive, FGF22 binding-1 inactive and RAD52 inh inactive.
For O=C(C[C@@H]1CC[C@H]2[C@@H](COC[C@@H](O)CN2S(=O)(=O)c2cccc(F)c2)O1)Nc1ccccc1 the results were DENV2 CPE inactive, FGF22 binding-1 2.3, FGF22 binding-2 inactive and SYPRO no-protein inactive.

Assay outcomes deposited in PubChem BioAssay by Broad Institute.
